This note sets out measurements from PubChem BioAssay (Tox21).

Assay [1] is described as follows: qHTS RealTime-Glo MT Cell Viability Assay in HepG2 cells - 40 hour (AID 1224870). Further: nearly all actives have a fitted effect of over 50% in size. In a few lines: (§1)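 HepG2 cells (600/well) mixed with RealTime-Glo MT reagent, settled 5 h at 37 C/5% CO2 before compound addition. Nonlytic NanoLuc luminescence from viable-cell prosubstrate reduction read repeatedly during 40 h treatment at 37 C.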
The nature of assay [2]: qHTS RealTime-Glo MT Cell Viability Assay in HEK293 cells - 16 hour (AID 1224872). Further: top concentration of the series differs between compounds; nearly all actives have a fitted effect of over 50% in size. In a few lines: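 HEK293 cells were seeded at 600 cells/well together with NanoLuc luciferase and cell-permeant prosubstrate, preincubated 5 h at 37 C/5% CO2, then given compound in DMSO by pintool. Luminescence from viable-cell prosubstrate reduction was read repeatedly over 40 h.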
Assay [3] in a line: qHTS RealTime-Glo MT Cell Viability Assay in HepG2 cells - 8 hour (AID 1224873). Further: nearly all actives have a fitted effect of over 55% in size. In a few lines:
as §1

Assay [4] in a line: qHTS RealTime-Glo MT Cell Viability Assay in HEK293 cells - 40 hour (AID 1224874). Further: nearly all actives have a fitted effect of over 50% in size. Particulars: RealTime-Glo luminescence; max response: active compounds read low. In a few lines: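 Kinetic, non-lysing viability readout. Seed HEK293 (600/well) with reagent, incubate 5 h at 37 C/5% CO2, pin 23 nL compound in DMSO, incubate at 37 C, read luminescence at 0, 8, 16, 24, 32, 40 h.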
Assay [5] in a line: A CellTox Green Cytotoxicity Assay to monitor cytotoxicity in HEK293 cells - 24 hour (AID 1224875). Further: series mostly up to about 77 µM; nearly all actives have a fitted effect of over 45% in size. In a few lines:
(§2)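 Real-time, in one plate: 600 HEK293 cells/well with dead-cell DNA dye, pinned compound after 5 h, 37 C incubation over 40 h; viable cells give no appreciable fluorescence.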

Assay [6] can be described thus: A CellTox Green Cytotoxicity Assay to monitor cytotoxicity in HepG2 cells - 16 hour (AID 1224876). Further: nearly all actives have a fitted effect of over 45% in size. In a few lines: (§3)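 Cytotoxicity was tracked as dead-cell DNA fluorescence in HepG2 cells treated with test compounds at 37 C; each time-point value comes from one kinetic series spanning 0, 8, 16, 24, 32 and 40 h.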
Assay [7] is described as follows: A CellTox Green Cytotoxicity Assay to monitor cytotoxicity in HepG2 cells - 24 hour (AID 1224878). Further: nearly all actives have a fitted effect of over 45% in size. In a few lines: as §3
Assay [8] in a line: A CellTox Green Cytotoxicity Assay to monitor cytotoxicity in HepG2 cells - 40 hour (AID 1224879). Further: nearly all actives have a fitted effect of over 40% in size. Further: potency means the concentration at half of the fitted maximal effect. In a few lines:
as §3

The nature of assay [9]: qHTS RealTime-Glo MT Cell Viability Assay in HepG2 cells - 32 hour (AID 1224877). Further: nearly all actives have a fitted effect of over 55% in size. In a few lines:
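HepG2 cells were seeded at 600 cells/well together with NanoLuc luciferase and a cell-permeant prosubstrate, preincubated 5 h at 37 C/5% CO2, then pin-dosed with compounds in DMSO. Nonlytic luminescence from viable cells was read at each time point.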

Assay [10] in a line: A CellTox Green Cytotoxicity Assay to monitor cytotoxicity in HEK293 cells - 40 hour (AID 1224871). Further: nearly all actives have a fitted effect of over 45% in size. In short, it runs like this:
as §2

Each structure is given as a SMILES string. Inconclusive results are not listed. Unmarked numbers belong to inactive results. Active and inactive are the calls of the source. The call rests on the fitted dose curve; in most records, active means well fitted curve in the direction sought with a large enough effect in the repeat runs; inconclusive means weak or mixed curves; inactive means no such curve, though single readings can be large; an effect the other way counts as inactive or inconclusive.
On the % scale 0 is the no-effect control and ±100 the full control effect.

On to `CCN[C@@H](C)Cc1ccccc1`, for which the Potency entry in assay [1], in [2], in assay [5], in assay [6] and in assay [7] was “inactive” throughout. Further, the result in [3] was inactive. In addition, the max response in assay [4] was -5.07%. Moreover, the Potency in assay [8] is 154 nM (active).
Take `CC(O)CCl` (configuration not stated): the Potency result in assay [1], in [2], in assay [5], in [6], in assay [9] and in [7] was “inactive” throughout. Further, in assay [8], the Potency result is “inactive”. The molecule was classed as inactive in assay [3]. Besides, the max response in [4] was 1.35%.
In the case of `CCOc1cc(OP(=S)(OC)OC)nc(CC)n1`, the Potency entry in assay [1], in [2], in [5], in [6], in assay [9] and in assay [7] was “inactive” throughout. The Potency result in [8] was “inactive”. Moreover, the molecule was classed as inactive in [3]. In [4], the max response was 6.75%.
On to `CCN(CC)CCOC(=O)C(O)(c1ccccc1)c1ccccc1`, for which the Potency entry in [1], in assay [2], in assay [5], in [6] and in assay [8] was “inactive” throughout. Also, the molecule was classed as inactive in assay [3]. In assay [4], the max response is -0.657%.
Regarding `O=P(O)(O)c1ccccc1`, the Potency entry in [1], in assay [2], in assay [5], in [6], in [9] and in assay [7] was “inactive” each time. Moreover, the Potency result in [8] was “inactive”. In addition, in assay [4], the max response was 9.41%.
As for `O=C(NC(=O)c1c(F)cccc1F)Nc1cc(Cl)c(F)c(Cl)c1F`, the Potency entry in [1], in [2], in [5], in assay [6], in assay [9] and in assay [8] was “inactive” throughout. Further, in [4], the max response is -0.171%.
For the molecule `CCC1(c2ccccc2)C(=O)N(COC)C(=O)N(COC)C1=O`, the Potency result in assay [1], in assay [2], in [5], in assay [6], in assay [9] and in assay [7] was “inactive” throughout. Besides, the Potency entry in assay [8] is “inactive”. In addition, the molecule was called inactive in assay [3]. The max response in assay [4] was 2.07%.
Turning to `COc1cccc(C=O)c1`, the Potency result in assay [1], in [5], in assay [6], in [9] and in assay [7] was “inactive” each time. Besides, in assay [4], the max response is -0.107%.
Take `CC(C)(C1CCC(O)CC1)C1CCC(O)CC1` (configuration not stated): the Potency result in assay [1], in assay [2], in assay [5], in assay [6], in assay [9] and in [7] was “inactive” in each case. Besides, the Potency entry in assay [8] is “inactive”. Also, in assay [3], the call was inactive.
As for `CCC1(c2ccccc2)CCC(=O)NC1=O` (configuration not stated), the Potency result in assay [1], in assay [2], in assay [5], in assay [6], in assay [9] and in assay [7] was “inactive” each time. The Potency entry in assay [8] is “inactive”. In addition, the molecule was classed as inactive in [3]. Moreover, the max response in assay [4] is -2.24%.
As to `O=C(O)C(F)(F)C(F)(F)C(F)(F)C(F)(F)C(F)(F)C(F)(F)F`, the Potency result in assay [10], in assay [2], in assay [5], in [6], in [9] and in [7] was “inactive” in each case. For the same molecule, the Potency entry in [8] was “inactive”. Also, the max response in [4] was -16.5%.
With `C=C(Cl)CCl`, the Potency entry in assay [10], in assay [2], in assay [5], in assay [6], in [9] and in [7] was “inactive” throughout. For the same molecule, the Potency result in assay [8] was “inactive”. Besides, the result in assay [3] was inactive. Also, in assay [4], the max response is -1.15%.
Regarding `NC(=O)CS(=O)C(c1ccccc1)c1ccccc1` (configuration not stated), the Potency entry in assay [10], in [2], in assay [5], in assay [6] and in assay [8] was “inactive” each time. Moreover, in [3], the molecule was called inactive. The max response in assay [4] is -4.1%.
Consider `CCCOC(=O)c1cncn1C(C)c1ccccc1` (configuration not stated), for which the Potency result in assay [10], in assay [2], in assay [5], in assay [6], in assay [9] and in assay [7] was “inactive” in each case. In addition, in [8], the Potency result is “inactive”. The max response in assay [4] was -0.62%.
For the molecule `Cn1c(N)nc2c3cccnc3ccc21`, the Potency result in assay [10], in assay [2], in [5], in assay [6], in assay [9] and in assay [7] was “inactive” in each case. The Potency result in [8] was “inactive”. Also, the outcome in assay [3] was inactive.
Take `CCCCS(=O)(=O)Cl`: the Potency entry in [10], in assay [2], in [5], in assay [6], in assay [7] and in assay [8] was “inactive” in each case. Also, the result in [3] was inactive. The max response in [4] was 6.29%.
With `Cl/C=C/CCl`, the Potency entry in [10], in [2], in assay [5], in assay [6], in assay [9] and in assay [7] was “inactive” each time. Moreover, in assay [8], the Potency entry is “inactive”. Also, the molecule was classed as inactive in assay [3]. For the same molecule, in assay [4], the max response is 7.85%.
For the molecule `CCC(=O)OC1(c2ccccc2)CCN(C)CC1`, the Potency result in assay [10], in [2], in [5], in assay [6], in assay [9] and in [8] was “inactive” throughout. In addition, in [3], the outcome was inactive.
`CCCCOC(C)=O`: the Potency entry in assay [10], in [5], in assay [6] and in assay [9] was “inactive” each time. For the same molecule, the result in assay [3] was inactive. Further, in assay [4], the max response was 8.22%.
Regarding `CCCCCCC(=O)CCCCCC/C=C/C[C@@H](O)[C@H](O)[C@@](N)(CO)C(=O)O`, the cytotoxicity increase in assay [10] was -5.02% [at 15.8 µM]; in [8], -21.5% [at 15.8 µM]. Besides, the viability change, negative = cytotoxic in assay [3] is 1.7% [at 15.8 µM]. In assay [4], the max response was 2.74%. Moreover, the activity change in assay [5] is -5.64% [at 15.8 µM, active compounds read high]. Besides, in assay [9], the activity change, negative = cytotoxic is 0.443% [at 15.8 µM].
Take `C=CCCC#N`: the Potency entry in assay [10], in [2], in assay [5], in assay [6], in [9] and in [7] was “inactive” in each case. Besides, the Potency result in [8] was “inactive”. For the same molecule, the result in [3] was inactive. For the same molecule, the max response in assay [4] is 6.33%.
In the case of `C=C(Cl)CSC(=S)N(CC)CC`, the Potency entry in assay [10], in [5], in [6], in [9] and in assay [7] was “inactive” throughout. Moreover, the molecule was called inactive in [3]. Moreover, the max response in [4] is -15%.
